HT1080 IDH1KD tx: toxicity to HT-1080 IDH1 knockdown cells (counter line) | 360,000 compounds, 2% hits | Potency, µM (titrated, usually from 46.1 µM), inactives show at the highest dose activity, negative = toxicity, most hits filed as cytotoxic | AID 686971 | HT-1080 IDH1 knockdown viability, ATP luminescence, 48 h;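 further: potency means the concentration at half of the fitted maximal effect; 0% = DMSO wells and -100% = cell-free medium wells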
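HT-1080-IDH1KD cells (IDH1 knocked down), 750/well in RPMI with 5% FBS, treated with compound 48 h at 37 degrees C. Viability by CellTiter-Glo luminescence, normalised to DMSO and no-cell wells; concentration-response curves classed.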
DT40 TDP1 no CPT: qHTS for Inhibitors of human tyrosyl-DNA phosphodiesterase 1 (TDP1): qHTS in cells in absence of CPT; 420,000 compounds, 15% hits; Potency, µM (top dose mostly 46.2 µM), inactives show at the top dose activity change, negative = growth inhibition, actives largely listed as inhibitors; DT40 Tdp1-/- hTDP1 cells, no CPT, ATP luminescence, 48 h; further: potency means the concentration at half of the fitted maximal effect; nearly all actives have a fitted effect of over 55% in size
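No-CPT arm: Tdp1-/-;hTDP1 DT40 cells (400/well) plus compounds, incubated ≥48 hr at 37 °C. Readout CellTiter-Glo luminescence.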
ELG1 repair inh: blocks ELG1-dependent DNA repair in HEK293T cells | HEK293T ELG1-luciferase reporter, luminescence, 16 h; DNA damage induced by 5-fluorouridine | Potency, µM (highest dose often 46.1 µM), without a hit: at the top dose activity change, negative = inhibition, actives largely listed as inhibitors | 330,000 compounds, 2.3% hits; further: potency means the concentration at half of the fitted maximal effect; nearly all actives have a fitted effect of over 55% in size
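5-Fluorouridine DNA damage + compound/DMSO, 2,000 cells/well, 16 h, 37 °C/5% CO2. ONE-Glo, 30 min RT, luminescence. Readout = decrease in reporter signal.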
TDP1 cell CPT: DT40-hTDP1 cell growth loss with CPT; 420,000 compounds, 12% hits; Potency, µM (top dose mostly 46.2 µM), without a hit: at the highest dose activity change, negative = growth inhibition, usual class: inhibitors; chicken DT40 Tdp1-/-;hTDP1 cells + 20 nM CPT, ATP luminescence, 48 h; AID 686979; further: potency means the concentration at half of the fitted maximal effect; nearly all actives have a fitted effect of over 55% in size
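Chicken DT40 Tdp1-/- cells complemented with human TDP1, 400 cells/well, exposed to compounds plus 20 nM camptothecin for at least 48 h at 37 C; viability read as ATP content by CellTiter-Glo luminescence.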
IL1B secr inh: inflammasome signaling inhibition, IL-1 beta readout. THP-1 LPS/ATP IL-1B secretion, AlphaLISA, 16 h; hits give low values. activity change, % at 57.5 µM. 360,000 compounds, 4.7% hits. AID 743279; in the data active means activity change below about -50%; inconclusive means mostly about -30% to -49%
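Secreted IL-1B measured by AlphaLISA bead assay after 16 h compound exposure of THP-1 cells; compounds (final up to 57.5 uM) added 1 h before LPS (250 ng/mL) and ATP (1.25 mM) stimulation; lower signal means less secretion.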
HT1080-NT tox: kills 2HG-producing HT-1080-NT fibrosarcoma cells; HT-1080-NT fibrosarcoma viability, CellTiter-Glo ATP luminescence, 48 h; Potency, µM (titrated, usually from 46.1 µM), for the others: at the top dose activity, negative = less viability, most hits filed as cytotoxic; 360,000 compounds, 1.6% hits; AID 686970;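 further: NT is the 2HG producing partner of a matched IDH1 knockdown line; potency means the concentration at half of the fitted maximal effect; 0% = DMSO-treated cells and -100% = media-only wells without cells; nearly all actives have a fitted effect of over 55% in size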
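Read-out is CellTiter-Glo luminescence after 10 minutes at room temperature, following 48 hours' compound treatment of HT-1080-NT cells (750 cells/well, RPMI, 5% FBS, 37 degrees C).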
Numbers without * were called inactive; i = inactive; ? = inconclusive; / = not tested or not shown; [ ] = dose if it differs, or a comment. Only some compounds are listed: those with a hit (about 19% of all), similar ones and a draw of the others. Unless noted, the call rests on the fitted dose curve; in most records, active means well fitted curve in the direction sought with a large enough effect; inconclusive means small, poorly fitted or top-dose-only effect, or another doubt; inactive means no such curve, though single readings can be large; an effect the other way counts as inactive or inconclusive. Unless noted, on the % scale 0 is the no-effect control and ±100 the full control effect.

SMILES	HT1080 IDH1KD tx	DT40 TDP1 no CPT	ELG1 repair inh	TDP1 cell CPT	IL1B secr inh	HT1080-NT tox
Cc1nn2c(NCc3ccccn3)cc(C(C)(C)C)nc2c1-c1ccccc1	-1.0%	?	?	?	5.0	1.5%
O=C(NCCc1csc(-c2ccc(F)cc2)n1)c1cccc(F)c1	/	18.4µM*	/	?	/	/
C=CCn1c(SCc2c(C)noc2C)nc2cc(C(=O)O)ccc2c1=O	7.08µM*	?	?	?	30.6	6.31µM*
COc1ccc(Cl)cc1NC(=O)c1nnn(CC(=O)Nc2ccc3c(c2)OCO3)c1N	-1.6%	-26.1%	?	-19.9%	-19.8	-0.4%
COC(=O)N1C(=O)[C@](c2ccccc2)(C(C)C)N1C(=O)OC	-0.4%	?	-1.5%	?	-91.9*	-1.1%
Cc1nc2ccc(Cl)cc2c(-c2ccccc2Cl)c1CC(=O)O	-1.1%	-2.7%	-0.8%	5.2%	35.8	-3.1%
O=C(Nc1ccccc1)N1CCN(c2cccc(C(F)(F)F)c2)CC1	0.0%	11.6µM*	?	20.6µM*	-50.0*	-2.3%
COc1ccc(OC)c(-c2nnc3n(Cc4ccc(C)cc4)c(=O)c4ccccc4n23)c1	/	18.4µM*	/	10.3µM*	/	/
CCOC1=C2[C@@H](CN(S(=O)(=O)c3ccc(C)cc3)[C@H]2c2ccc(Cl)cc2)[C@H]2C(=O)N(c3ccccc3)C(=O)[C@H]2C1	23.1%	?	/	-27.2%	16.2	20.2%
CCCCOc1ccc(C(O)(CCC)CCN2CCOCC2)cc1 (stereo not drawn)	-24.7%	16.4µM*	-8.0%	20.6µM*	0.0	-7.6%
CCOC(=O)c1c(-c2cccc([N+](=O)[O-])c2)csc1NC(=O)C1CC1	?	20.6µM*	-24.1%	18.4µM*	?	?
O=C(N[C@@H]1CCC(=O)N(CC[C@H](Oc2ccccc2)c2ccccc2)CC1)OCc1ccccc1	-1.8%	?	?	14.6µM*	-25.6	-23.3%
O=C(Nc1ccc(C(=O)N2CCN(c3cccc(Cl)c3)CC2)cc1)c1nsc2ccccc12	/	13µM*	/	?	/	/
C=C(C)Cn1c(CN(C)Cc2ccccc2)nc2c1c(=O)n(C)c(=O)n2C	-12.3%	5.17µM*	?	7.31µM*	0.0	-8.6%
COc1ccccc1-c1nnc(NC(=O)c2ccc(S(=O)(=O)N3CCOCC3)cc2)o1	-3.5%	?	?	?	8.8	-4.8%
CCN(CC1CCCN(CCc2cccc(F)c2)C1)C(=O)c1ccc(CSC)o1 (stereo not drawn)	-24.6%	23.1µM*	-1.3%	?	-15.4	-5.1%
COc1ccccc1CN(C)C(=O)c1sccc1-c1ccccc1	-16.2%	?	2.8%	?	i	-5.6%
O=C(CC[C@H]1O[C@@H](n2ccc(=O)[nH]c2=O)[C@H](O)[C@@H]1O)NCCCc1ccccc1	10.6%	-3.3%	/	3.5%	0.0	2.9%
O=C(CCCn1c(SCc2cccc(F)c2)nc2ccccc2c1=O)NCC1CCCO1 (stereo not drawn)	0.9%	?	?	?	-78.6*	3.1%
CC(=O)c1cccc(-c2ccnc3c2CC(C(=O)Nc2cccnc2)O3)c1 (stereo not drawn)	-7.0%	-23.0%	/	2.9%	58.5	-5.2%

Screening data from PubChem.
